From PubChem BioAssay (NCI)
The panel holds about 83,000 compounds, 20% with a hit somewhere; the sample as a whole holds those more often.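 In brief: 96-well plates, 48 h treatment, single concentration, percent growth endpoint.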 Unmarked numbers belong to inactive results. Activity calls are given as the source filed them. How the source made its calls: active means growth percent below 10; inactive means the rest.

Legend:
Assay in all cases: NCI-60 one-dose screen, 48 h (100 = growth as untreated, 0 = no growth, -100 = all killed)
Settings in all cases: 10 µM unless noted
[1] = tested on: DU-145 prostate
[2] = tested on: K-562 leukemia
[3] = tested on: MALME-3M melanoma
[4] = tested on: MDA-MB-231 breast
[5] = tested on: RXF 393 renal
[6] = tested on: SF-268 CNS
[7] = tested on: SF-295 CNS
[8] = tested on: SF-539 CNS
[9] = tested on: UACC-257 melanoma
[10] = tested on: HCT-15 colon
[11] = tested on: HT29 colon
[12] = tested on: SNB-75 CNS
[13] = tested on: SNB-19 CNS
[14] = tested on: U251 CNS
[15] = tested on: PC-3 prostate
[16] = tested on: SK-MEL-5 melanoma
[17] = tested on: UACC-62 melanoma
[18] = tested on: LOX IMVI melanoma
[19] = tested on: M14 melanoma
[20] = tested on: SK-MEL-28 melanoma

SMILES | growth [1] | growth [2] | growth [3] | growth [4] | growth [5] | growth [6] [%] | growth [7] | growth [8] | growth [9] | growth [10] | growth [11] | growth [12] | growth [13] | growth [14] | growth [15] | growth [16] | growth [17] | growth [18] | growth [19] [%] | growth [20] [%]
Cc1cc2c(F)c(Oc3ncnc(Nc4ccc(N5C[C@@H](C)N[C@@H](C)C5)cc4)c3C#N)cc(F)c2[nH]1 | 38.9% | -40.4% (active) | 75% | -0.722% (active) | -25.7% (active) | 29.3 | 17.4% | -78.7% (active) | 65.9% | 0.331% (active) | -47.6% (active) | -28.2% (active) | 37.4% | 11.2% | 42.4% | 21.7% | 85.8% | -60.5% (active) | – | –
Cc1cc(Cl)nc(N(CCCNc2ccnc3cc(Cl)ccc23)Cc2ccccn2)n1 | 66.2% | 4.3% (active) | 73.2% | 53.4% | 41.8% | 74.6 | 38.9% | 38.9% | 53.5% | 35.2% | 10.2% | 64.1% | – | 43.9% | 54.2% | 34.1% | 55.9% | – | 44.4 | 68
Fc1ccc(Nc2nc(Nc3ccc(-c4nc5ccccc5[nH]4)cc3)c3cn[nH]c3n2)cc1 | 54.3% | -28.7% (active) | 107% | 22.2% | 76.2% | 75.1 | 92.6% | 85.5% | 101% | -41.2% (active) | -8.84% (active) | 83.3% | 87.6% | 33.5% | 76.6% | 78.8% | 84.9% | -64.6% (active) | – | 51.7
CN1CCN(C(=O)[C@]23CCC(C)(C)C[C@@H]2C2=CC[C@@H]4[C@@]5(C)Cc6c([nH]c7ccccc67)C(C)(C)[C@@H]5CC[C@@]4(C)[C@]2(C)CC3)CC1 | 84.6% | 66.1% | 90.2% | 79% | 80.1% | 84.6 | 92.2% | 76.7% | 86.1% | 81.5% | 71.3% | 56.6% | – | 78.3% | 64.8% | 94% | 95.9% | 77.4% | 78 | 89.6
CCn1c(Sc2nnc(NC(=O)CCN3CCCC3)s2)nc2c1c(=O)n(C)c(=O)n2C | 104% | 102% | 107% | 103% | 110% | 102 | 107% | 98.4% | 102% | 104% | 107% | 97.8% | – | 95.3% | 103% | 104% | 101% | 99.9% | 107 | 111
O=C(NCc1cccnc1)c1cc(-c2csc3c(=O)cc(N4CCOCC4)oc23)cc2c1OCCO2 | 70% | 24.8% | 47.9% | 21.5% | 40.6% | 53 | 30% | 10.6% | 47% | 66.5% | 18% | -9.26% (active) | – | 51.8% | 38.6% | 39.6% | 12.2% | – | 43.4 | 49
Cc1nc2ccccc2c(/C=C/c2ccc(Cl)cc2)c1C(=O)/C=C/c1ccc(Cl)cc1 | -70.5% (active) | 2% (active) | -54.1% (active) | -34.1% (active) | -72.4% (active) | 25.8 | -65.6% (active) | -88.4% (active) | -17.2% (active) | -31.3% (active) | 3.75% (active) | 81.5% | -48.2% (active) | -71.6% (active) | -18% (active) | -71.7% (active) | -42.9% (active) | -93.8% (active) | – | –
COc1ccc(-c2nc3ccccn3c2/C=C/C(=O)c2cc(OC)c(OC)c(OC)c2)cc1 | 58.1% | 49.8% | 43.3% | 42.1% | 43.9% | 38.2 | 123% | 8.84% (active) | 55.3% | 50.4% | 45.2% | 44.3% | 72.4% | 36% | 56.2% | 26.9% | 45.2% | 44.2% | – | 41.1
Cc1nn(Cc2ccccc2)cc1C(=O)Nc1sc2c(c1C(N)=O)CCC(=O)C2 | 67.6% | 10.5% | 27.6% | 25% | 31.4% | 20.5 | 79.7% | 9.16% (active) | 70.7% | 13.6% | 13.1% | 54.5% | – | 23.2% | 15.6% | 28.8% | 13.9% | 17.2% | 16.7 | 29.8
CCCCCCN(CCCCCC)CC(O)c1cccc2ccc(Cl)cc12 (stereo not drawn) | 61.8% | 32.9% | 65.6% | 43.3% | 24.1% | 121 | 42% | 65.5% | 74.4% | 53.4% | 15.9% | 116% | – | 55.2% | 37.1% | 61.8% | 51.4% | 34.7% | 63.3 | 87.9
Nc1c(C(=O)c2ccc(Cl)s2)sc2nc3c(cc12)CCCC3 | 110% | 101% | 100% | 108% | 113% | 104 | 102% | 96.8% | 105% | 107% | 94.2% | 103% | 105% | 97.8% | 88.4% | 96.8% | 106% | 96.8% | – | 119
Clc1cnc(Nc2ccc(OCCN3CCCC3)cc2)nc1NCc1ccco1 | 17.5% | 16.4% | 26.1% | -5.14% (active) | -37.7% (active) | 21.1 | 31.2% | -14.2% (active) | 49.1% | 6.01% (active) | 11.3% | -3.83% (active) | – | 19.6% | 28.7% | 46.1% | 46.5% | – | 35.1 | 51.7
CCCc1cc(=O)oc2c3c(c4c(c12)OC(C)(C)C=C4)O[C@@H](C)[C@H](C)C3=O | 79.4% | 47.6% | 90% | 71.9% | 18.4% | 86.4 | 69.9% | 81% | 55.1% | 98.1% | 41% | 87.7% | 93.6% | 65.7% | 40.7% | 32.1% | 66% | 81.2% | – | –
COc1ccc(/C=N/NC(=O)Cn2c(-c3ccc(S(C)(=O)=O)cc3)nc3cc(Cl)ccc32)cc1 | 14.2% | 6.93% (active) | 65.8% | 12.9% | 14.9% | 45.2 | 13.4% | -14.1% (active) | 64.4% | 17.5% | 3.57% (active) | 26.5% | – | 10.4% | 18.4% | 12.7% | 26.1% | 30.8% | 13.5 | 52.7
CCOc1ccc(S(=O)(=O)c2ccc(C)cc2)c2c1no[n+]2[O-] | 86.2% | 46.1% | 81.3% | 81.2% | 81.8% | 99.1 | 82.9% | 87% | 95.8% | – | 52.8% | 54.7% | 87.9% | 80.1% | 82.1% | 72.5% | 78.5% | 87.1% | 93.4 | 104
OC(COc1cccc2ccccc12)CN1CCN(c2ccccc2)CC1 (stereo not drawn) | 109% | 114% | 97.7% | 96.1% | 9.82% (active) | 103 | 73.3% | 99.8% | 63.3% | 99.6% | 94% | 81.8% | 97.4% | 95.7% | – | 90.4% | 98.2% | 92.1% | 86.8 | 105
